Measured values reported in PubChem BioAssay (Tox21).
Unmarked numbers belong to inactive results. Inconclusive results are not listed. Where a call stands in place of a potency, no number is given. Activity calls are given as the source filed them. Unless noted, the call rests on the fitted dose curve; in most records, active means well fitted curve in the direction sought with a large enough effect in the repeat runs; inconclusive means weak or mixed curves; inactive means no such curve, though single readings can be large; an effect the other way counts as inactive or inconclusive.

What was measured:
[1] = qHTS assay to identify small molecule agonists of the estrogen receptor beta (ER-beta) signaling pathway - cell viability counter screen (AID 1259380); further: nearly all actives have a fitted effect of over 30% in size; further: potency means the concentration at half of the fitted maximal effect
Summary of the method: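 CellTiter-Glo read, 30 min RT, same wells as bla assay; cells ER-beta-UAS-bla HEK293T; 16 hr compound, 37C; medium 2% charcoal-stripped FBS.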

[2] = molecular target: Androgen receptor (Homo sapiens) (UniProt P10275); assay: qHTS assay to identify small molecule agonists of the androgen receptor (AR) signaling pathway in the presence of an antagonist (AID 1259381; calls by dose curve; further: nearly all actives have a fitted effect of over 15% in size)
Sequence of Androgen receptor (Homo sapiens) (P10275 whole entry, looked up): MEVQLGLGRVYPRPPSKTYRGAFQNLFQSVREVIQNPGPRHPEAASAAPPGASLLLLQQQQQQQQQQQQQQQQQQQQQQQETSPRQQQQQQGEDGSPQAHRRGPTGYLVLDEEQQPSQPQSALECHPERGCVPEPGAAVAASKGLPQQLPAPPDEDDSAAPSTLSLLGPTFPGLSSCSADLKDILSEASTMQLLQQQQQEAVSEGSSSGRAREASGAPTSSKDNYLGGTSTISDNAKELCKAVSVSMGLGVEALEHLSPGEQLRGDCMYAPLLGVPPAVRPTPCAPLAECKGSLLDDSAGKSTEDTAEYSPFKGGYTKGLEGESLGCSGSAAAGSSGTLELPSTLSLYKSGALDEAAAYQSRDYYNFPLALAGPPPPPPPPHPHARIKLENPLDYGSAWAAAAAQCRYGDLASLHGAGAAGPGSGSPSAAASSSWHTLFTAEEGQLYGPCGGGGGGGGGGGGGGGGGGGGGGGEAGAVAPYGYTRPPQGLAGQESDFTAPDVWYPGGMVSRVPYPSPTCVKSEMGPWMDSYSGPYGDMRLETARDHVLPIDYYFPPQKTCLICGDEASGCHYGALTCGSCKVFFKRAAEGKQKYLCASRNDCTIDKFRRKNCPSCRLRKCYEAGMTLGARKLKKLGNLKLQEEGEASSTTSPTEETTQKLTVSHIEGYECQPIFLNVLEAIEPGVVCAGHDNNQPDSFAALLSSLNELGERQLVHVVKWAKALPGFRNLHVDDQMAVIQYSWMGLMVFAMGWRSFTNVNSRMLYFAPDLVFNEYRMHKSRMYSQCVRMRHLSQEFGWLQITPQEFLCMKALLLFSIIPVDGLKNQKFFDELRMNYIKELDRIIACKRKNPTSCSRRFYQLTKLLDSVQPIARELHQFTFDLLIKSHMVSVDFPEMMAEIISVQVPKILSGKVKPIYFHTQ
Summary of the method: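 Test compounds at 15 concentrations were incubated for 16hr with MDA-kb2 reporter cells in presence of 3.0uM nilutamide (final). Signal: ONE-Glo luciferase luminescence.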

[3] = qHTS assay to identify small molecule antagonists of the estrogen receptor beta (ER-beta) signaling pathway - cell viability counter screen (AID 1259382);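 further: HEK293T cells carrying ER-beta-UAS-bla reporter stimulated with estradiol; series mostly up to about 92 µM; nearly all actives have a fitted effect of over 55% in size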
Summary of the method: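 In this multiplexed counter screen, cells were seeded at 2,000 per well in medium with 2% charcoal-stripped FBS and incubated 6 hr before compound and 1nM final E2 were added. Sixteen hours later, ATP-based luminescence reported viability.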

[4] = molecular target: Estrogen receptor (Homo sapiens) (UniProt P03372); assay: qHTS assay to identify small molecule agonists of the estrogen receptor alpha (ER-alpha) signaling pathway in the presence of an antagonist (AID 1259383; calls by dose curve; further: top concentration of the series differs between compounds; nearly all actives have a fitted effect of over 15% in size)
Sequence of Estrogen receptor (Homo sapiens) (P03372 whole entry, looked up): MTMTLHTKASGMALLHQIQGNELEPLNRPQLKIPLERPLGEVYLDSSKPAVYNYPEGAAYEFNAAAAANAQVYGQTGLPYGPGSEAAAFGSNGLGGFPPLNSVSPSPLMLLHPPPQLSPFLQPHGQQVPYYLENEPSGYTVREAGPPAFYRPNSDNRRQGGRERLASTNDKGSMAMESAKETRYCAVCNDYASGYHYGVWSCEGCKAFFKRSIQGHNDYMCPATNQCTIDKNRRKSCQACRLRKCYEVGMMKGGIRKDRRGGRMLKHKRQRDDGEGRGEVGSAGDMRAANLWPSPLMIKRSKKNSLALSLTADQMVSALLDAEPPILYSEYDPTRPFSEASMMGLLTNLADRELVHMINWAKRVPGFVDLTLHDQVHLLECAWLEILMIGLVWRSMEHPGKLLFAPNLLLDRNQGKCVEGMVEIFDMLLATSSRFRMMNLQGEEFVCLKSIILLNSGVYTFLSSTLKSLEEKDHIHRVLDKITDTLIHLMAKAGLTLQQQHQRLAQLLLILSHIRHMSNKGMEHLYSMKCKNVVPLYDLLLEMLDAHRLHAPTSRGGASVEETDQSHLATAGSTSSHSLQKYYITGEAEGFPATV
Summary of the method: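 Stably transfected VM7Luc4E2 reporter cells, kept 5 days in charcoal-stripped serum, received ICI-182,780 at 10.0nM final before compound addition. Following 22hr incubation at 37C and 5% CO2, luciferase signal was read by luminescence.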

[5] = qHTS assay to identify small molecule agonists or antagonists of the thyroid stimulating hormone receptor (TSHR) signaling pathway - wild type cell line counter screen (AID 1259384; calls by dose curve)
Summary of the method: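 Wild-type HEK293 cells were plated 18 h at 37 C/5% CO2, pin-dosed with compound plus Ro20-1724 medium, held 30 min at room temperature, then given cAMP-d2 and anti-cAMP-cryptate; fluorescence was read after 1 h. Fifteen concentrations, triplicate.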

[6] = molecular target: Thyrotropin receptor (Homo sapiens) (UniProt P16473); assay: qHTS assay to identify small molecule antagonists of the thyroid stimulating hormone receptor (TSHR) signaling pathway (AID 1259385; calls by dose curve; further: nearly all actives have a fitted effect of over 20% in size)
Sequence of Thyrotropin receptor (Homo sapiens) (P16473 whole entry, looked up): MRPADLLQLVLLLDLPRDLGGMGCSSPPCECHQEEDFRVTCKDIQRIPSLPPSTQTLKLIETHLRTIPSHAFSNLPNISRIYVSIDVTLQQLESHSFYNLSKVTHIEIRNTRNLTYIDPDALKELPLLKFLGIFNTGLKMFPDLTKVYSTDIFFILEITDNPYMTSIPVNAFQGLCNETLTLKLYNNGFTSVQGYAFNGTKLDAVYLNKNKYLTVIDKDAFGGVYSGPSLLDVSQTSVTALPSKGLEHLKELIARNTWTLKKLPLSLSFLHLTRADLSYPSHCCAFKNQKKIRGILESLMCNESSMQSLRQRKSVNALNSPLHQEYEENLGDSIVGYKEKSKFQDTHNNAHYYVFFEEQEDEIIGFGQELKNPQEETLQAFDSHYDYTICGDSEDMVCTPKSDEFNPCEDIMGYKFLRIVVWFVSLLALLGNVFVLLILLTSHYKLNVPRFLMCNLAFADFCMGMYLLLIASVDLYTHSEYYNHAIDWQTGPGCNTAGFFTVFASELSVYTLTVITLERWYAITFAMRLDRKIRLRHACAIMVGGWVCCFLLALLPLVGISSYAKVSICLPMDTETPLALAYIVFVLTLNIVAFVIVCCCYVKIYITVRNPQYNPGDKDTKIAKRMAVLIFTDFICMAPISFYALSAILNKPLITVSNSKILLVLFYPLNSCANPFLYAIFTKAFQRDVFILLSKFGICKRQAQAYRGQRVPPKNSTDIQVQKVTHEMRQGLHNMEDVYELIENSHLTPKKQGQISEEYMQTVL
Summary of the method: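 TSHR-HEK293 cells were plated and held 18 h at 37C/5% CO2, then given compound plus Ro20-1724 and stimulated with TSH at 1.5 ng/mL final. After 30 min at room temperature, cAMP was detected with cAMP-d2/anti-cAMP-cryptate (1 h) by fluorescence.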

[7] = qHTS assay to identify small molecule agonists of the estrogen receptor alpha (ER-alpha) signaling pathway in the presence of an antagonist - cell viability counter screen (AID 1259386);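 further: series mostly up to about 92 µM; cells exposed to compounds for 22 h at 37 °C before the viability read; nearly all actives have a fitted effect of over 30% in size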
Summary of the method: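 Viability counter screen using VM7Luc4E2 (full-length ER-alpha, four ERE-luciferase). The cells were treated with compounds alongside ICI-182,780 10.0nM for 22hr, and live-cell protease fluorescence was quantified with CellTiter-Fluor.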

[8] = molecular target: Progesterone receptor (Homo sapiens) (UniProt P06401); assay: qHTS assay to identify small molecule agonists of the progesterone receptor (PR) signaling pathway (AID 1346784; calls by dose curve; further: nearly all actives have a fitted effect of over 30% in size)
Sequence of Progesterone receptor (Homo sapiens) (P06401 whole entry, looked up): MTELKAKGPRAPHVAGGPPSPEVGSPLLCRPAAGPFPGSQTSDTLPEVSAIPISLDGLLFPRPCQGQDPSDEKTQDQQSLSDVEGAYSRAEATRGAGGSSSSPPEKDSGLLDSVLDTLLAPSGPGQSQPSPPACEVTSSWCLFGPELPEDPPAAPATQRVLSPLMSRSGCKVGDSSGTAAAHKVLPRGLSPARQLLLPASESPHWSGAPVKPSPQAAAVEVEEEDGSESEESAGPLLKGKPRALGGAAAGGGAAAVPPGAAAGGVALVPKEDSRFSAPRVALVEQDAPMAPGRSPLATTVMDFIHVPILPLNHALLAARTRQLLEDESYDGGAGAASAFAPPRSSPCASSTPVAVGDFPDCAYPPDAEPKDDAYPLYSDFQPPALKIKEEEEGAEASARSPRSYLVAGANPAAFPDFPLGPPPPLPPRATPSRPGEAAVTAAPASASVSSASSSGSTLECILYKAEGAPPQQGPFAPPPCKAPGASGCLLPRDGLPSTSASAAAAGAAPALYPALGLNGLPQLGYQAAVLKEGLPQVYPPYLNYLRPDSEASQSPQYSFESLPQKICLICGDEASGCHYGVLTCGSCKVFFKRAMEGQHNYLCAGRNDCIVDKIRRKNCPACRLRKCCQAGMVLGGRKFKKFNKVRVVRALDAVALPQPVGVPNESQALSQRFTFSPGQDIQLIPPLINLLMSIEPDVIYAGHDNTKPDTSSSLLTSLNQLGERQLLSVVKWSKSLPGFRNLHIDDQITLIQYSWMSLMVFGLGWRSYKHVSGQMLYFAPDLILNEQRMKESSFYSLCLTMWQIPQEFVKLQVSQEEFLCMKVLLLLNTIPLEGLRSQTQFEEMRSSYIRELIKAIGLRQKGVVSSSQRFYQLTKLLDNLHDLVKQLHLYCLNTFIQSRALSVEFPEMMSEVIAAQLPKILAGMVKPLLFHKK
Summary of the method: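 The screen uses PR-UAS-bla HEK 293T cells in charcoal-stripped serum (2%). Compounds are applied for 16 hr at 37C after a 6 hr pre-incubation, and reporter activity is detected with a FRET beta-lactamase substrate after 2 hr at room temperature.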

[9] = molecular target: Progesterone receptor (Homo sapiens) (UniProt P06401); assay: qHTS assay to identify small molecule antagonists of the progesterone receptor (PR) signaling pathway (AID 1346795; active means well fitted inhibition curve with a large enough effect in the signal ratio in the repeat runs, not every such curve was filed as active; the % refers to the signal ratio)
Summary of the method: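 After 6 hr plating at 37C in 2% stripped-serum medium, PR-UAS-bla HEK293T cells got compounds, then 1 nM R5020. Sixteen hours later, LiveBLAzer substrate was applied for 2 hr at room temperature and fluorescence was recorded.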

[10] = qHTS assay to identify small molecule antagonists of the progesterone receptor (PR) signaling pathway - cell viability counter screen (AID 1346798); further: series mostly up to about 92 µM; nearly all actives have a fitted effect of over 50% in size
Summary of the method: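 Viability was determined by ATP-based luminescence (CellTiter-Glo) in PR-UAS-bla HEK293T cells cultured in 2% charcoal-stripped serum and incubated 16 hr with compounds under R5020 stimulation.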

[11] = qHTS assay to identify small molecule agonists of the progesterone receptor (PR) signaling pathway - cell viability counter screen (AID 1346799; calls by dose curve; further: nearly all actives have a fitted effect of over 45% in size)
Summary of the method: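 Viability was scored by ATP luminescence (CellTiter-Glo, 30 min, room temperature) in the same wells used for the reporter readout, after 16 hr compound exposure of PR-UAS-bla HEK293T cells.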

[12] = qHTS assay to identify small molecule antagonists of the TGF-beta/Smad signaling pathway - cell viability counter screen (AID 1346824); further: nearly all actives have a fitted effect of over 50% in size
Summary of the method: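 SBE-bla HEK 293T cells were plated overnight at 37 C, then given compounds in DMSO plus TGF-beta1 (added as 0.25 ng/mL solution) for 5 hr. After the bla read, CellTiter-Glo was added to the same wells and luminescence read after 30 min at room temperature.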

[13] = qHTS assay to identify small molecule agonists of the TGF-beta/Smad signaling pathway - cell viability counter screen (AID 1346829); further: top concentration of the series differs between compounds; nearly all actives have a fitted effect of over 45% in size
Summary of the method: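 Same-well cytotoxicity: CellTiter-Glo added after the 2 hr room-temperature beta-lactamase substrate step, luminescence measured 30 min later; cells had 5 hr of compound at 37 C.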

[14] = qHTS assay to identify small molecule agonists of the TGF-beta/Smad signaling pathway (AID 1346859; active means well fitted activation curve with a large enough effect in the signal ratio in the repeat runs, not every such curve was filed as active; the % refers to the signal ratio; further: series mostly up to about 77 µM)
Summary of the method: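 Dual-wavelength fluorescence (460/530 nm emission) quantified beta-lactamase expression under the Smad binding element in HEK 293T cells following 5 hr compound treatment at 37 C.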

[15] = molecular target: Thyrotropin-releasing hormone receptor (Homo sapiens) (UniProt P34981); assay: qHTS assay to identify small molecule antagonists of the thyrotropin-releasing hormone receptor (TRHR) signaling pathway (AID 1346877; active means well fitted inhibition curve with a large enough effect in the repeat runs, not every such curve was filed as active; further: series mostly up to about 51 µM)
Sequence of Thyrotropin-releasing hormone receptor (Homo sapiens) (P34981 whole entry, looked up): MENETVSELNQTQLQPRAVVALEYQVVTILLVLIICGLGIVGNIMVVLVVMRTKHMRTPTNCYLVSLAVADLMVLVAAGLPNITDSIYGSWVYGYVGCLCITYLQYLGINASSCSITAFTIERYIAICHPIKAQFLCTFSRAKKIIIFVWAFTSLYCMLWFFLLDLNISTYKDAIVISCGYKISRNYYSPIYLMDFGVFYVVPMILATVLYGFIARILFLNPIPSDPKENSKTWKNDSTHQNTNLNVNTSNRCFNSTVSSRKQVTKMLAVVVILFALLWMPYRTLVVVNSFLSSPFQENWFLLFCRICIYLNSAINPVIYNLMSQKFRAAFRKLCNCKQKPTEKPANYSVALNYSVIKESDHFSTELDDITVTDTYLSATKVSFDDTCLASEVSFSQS
Summary of the method: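 Following an 18 h incubation at 37 °C and a 2 h calcium dye load, TRHR-HEK293 cells were exposed to compound (5 min, room temperature) and challenged with TRH, 1 nM final.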

[16] = molecular target: Thyrotropin-releasing hormone receptor (Homo sapiens) (UniProt P34981); assay: qHTS assay to identify small molecule agonists of the thyrotropin-releasing hormone receptor (TRHR) signaling pathway (AID 1346891; calls by dose curve;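 further: HEK293 cells expressing TRHR with calcium dye readout; series mostly up to about 58 µM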)
Summary of the method: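 Kinetic fluorescence (3 min, 1 s intervals) reported intracellular calcium after compound transfer onto TRHR-Hek293 cells pre-loaded with dye for 2 h at 37 °C.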

[17] = Human pregnane X receptor (PXR) small molecule agonists, qHTS cell viability counter screen (AID 1346977); further: nearly all actives have a fitted effect of over 50% in size
Summary of the method: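 HepG2 cells stably carrying the PXR-Luc reporter are cultured with 5% charcoal-stripped FBS and treated with compounds for 24hr. CellTiter-Fluor is added at 23hr and fluorescence is read after 1hr.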

[18] = Caspase-3/7 induction in HepG2 cells by small molecules, qHTS assay (AID 1346978); further: nearly all actives have a fitted effect of over 15% in size
Summary of the method: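 Wild-type HepG2 cells (2,000/well) were settled 5 h at 37 C, 5% CO2, then exposed to compounds in DMSO for 17 h. Caspase-3/7 activity was read by luminescence 30 min after adding Caspase-Glo 3/7 reagent at room temperature.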

[19] = Caspase-3/7 induction in CHO-K1 cells by small molecules, qHTS assay (AID 1346980); further: nearly all actives have a fitted effect of over 15% in size
Summary of the method: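 Wild-type cells were seeded at 1,500 per well and settled 5 hr at 37 C, 5% CO2, then exposed to DMSO-dissolved compounds for 17 hr. Caspase-Glo 3/7 reagent was added, and luminescence was read after 30min at room temperature.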

[20] = Caspase-3/7 induction in CHO-K1 cells by small molecules, qHTS cell viability counter screen (AID 1346979); further: nearly all actives have a fitted effect of over 35% in size
Summary of the method: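 Seeding: 1,500 CHO-K1 cells/well. Rest: 5hr, 37C. Treatment: compounds in DMSO, 16hr. Read: CellTiter-Fluor, 1hr, fluorescence.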

SMILES	Potency [1]	Potency [2]	Potency [3]	Potency [4]	Potency [5]	Potency [6]	Potency [7]	outcome [8]	Potency [9]	Potency [10]	Potency [11]	Potency [12]	Potency [13]	outcome [14]	Potency [15]	Potency [16]	Potency [17]	Potency [18]	Potency [19]	Potency [20]
CCOC(=O)OC(=O)OCC	inactive	inactive	inactive	inactive	inactive	inactive	inactive	inactive	inactive	inactive	inactive	inactive	inactive	inactive	inactive	inactive	inactive	inactive	inactive	
[Cl][Sc]([Cl])[Cl]	inactive	inactive	inactive	inactive	inactive	inactive	inactive	inactive		inactive	inactive	inactive	inactive	inactive			inactive	inactive	inactive	inactive
CCn1c2ccccc2c2ccccc21	inactive	inactive	inactive	inactive	inactive	inactive		inactive	inactive	inactive	inactive	inactive		inactive	inactive	inactive	inactive	inactive	inactive	inactive
N#CCCOCCC#N	inactive	inactive	inactive	inactive	inactive	inactive	inactive	inactive		inactive	inactive	inactive	inactive	inactive	inactive	inactive	inactive	inactive	inactive	inactive
Cc1ccc2sc3cccc(C)c3c2c1	inactive	inactive	inactive	inactive	inactive	inactive	inactive	inactive		inactive	inactive	inactive	inactive	inactive	inactive	inactive	inactive	inactive	inactive	
CCC(=O)OC/C=C(\C)CCC=C(C)C	inactive	inactive	inactive	inactive	inactive	inactive	inactive	inactive		inactive	inactive	inactive	inactive	inactive	inactive	inactive	inactive	inactive	inactive	inactive
O=C1c2ccccc2C(=O)c2c(Cl)cccc21	32.4 µM (active)	inactive	inactive	inactive	inactive	inactive	inactive	inactive	inactive	inactive	inactive	inactive		inactive	inactive	inactive	inactive	inactive	inactive	
